Sampled rows, rich in hits. Any-hit rate of the full collection: about 2.8%.
PI5P4K alpha inh – inhibitors of human PI5P4K alpha. max response, %. P48426. 1.2% of 330,000 active. PI5P4Kalpha enzyme, ADP-Glo luminescence, 60 min; stronger effect = lower value; active = max response of -50% or lower; inconclusive = between -30% and -50%; inactive = -30% or higher; also: value at the top dose of about 77 µM; % is scaled to controls: 0 for no effect and ±100 for the full control effect
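ADP-Glo luminescence end-point after a 60 min room-temperature kinase reaction. PI5P4Kalpha and substrate in HEPES pH 7.4 buffer with EGTA, 0.1% CHAPS and 5% DMSO; ATP at 5 microM final.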
Pol iota inh – blocks human DNA polymerase iota activity; Pol iota fluorescent replication assay, 10 min; Q9UNA4; Potency, µM (top dose mostly 115 µM), without a hit: at the highest dose activity, negative = inhibition, usual class: inhibitors; AID 588590; 1% of 390,000 active; also: potency is read from the fitted curve at half-maximal effect
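Pol iota at 10 nM preincubated 15 min with compounds at room temperature; reaction started with fluorescent substrate, 50 nM final. Fluorescence read kinetically at 0 and 10 min; buffer-only wells as negative control.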
WRN helicase inh – inhibitors of human WRN helicase. Q14191. WRN helicase unwinding, fluorescent forked duplex, kinetic. Potency, µM (highest dose often 114 µM), for the others: at the highest dose activity change, negative = inhibition, most hits filed as inhibitors. 0.46% of 360,000 active. AID 651768; also: potency is read from the fitted curve at half-maximal effect; % is scaled to controls: 0 for no effect and ±100 for the full control effect; nearly all actives have a fitted effect of over 55% in size
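Fluorescence dequenching readout, ex 525 nm/em 598 nm, kinetic mode: forked duplex DNA (100 nM final) with adjacent fluorophore and quencher unwound by WRN (20 nM final) with 2 mM ATP. Compound preincubation 15 min, room temperature.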
POLH inh – blocks human DNA polymerase eta activity | 1.2% of 390,000 active | recombinant Pol eta, fluorescent DNA replication assay | Potency, µM (titrated, usually from 114 µM), for inactives: top-dose activity change, negative = inhibition, most hits filed as inhibitors; also: potency is read from the fitted curve at half-maximal effect; % is scaled to controls: 0 for no effect and ±100 for the full control effect
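Pol eta at 10 nM preincubated with compounds 15 min at room temperature; reaction started with fluorescent substrate (50 nM final) and read kinetically at 0 and 10 min.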
POLB inh – inhibitors of human DNA polymerase beta; P06746; Pol beta primer extension/strand displacement, fluorescence kinetic; Potency, µM (top dose mostly 114 µM), inactives show at the highest dose activity change, negative = inhibition, actives largely listed as inhibitors; 1.3% of 340,000 active; AID 485314; also: potency is read from the fitted curve at half-maximal effect; % is scaled to controls: 0 for no effect and ±100 for the full control effect
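Reaction started by 50 nM substrate onto compound-treated Pol beta (10 nM, 15 min preincubation, room temperature); plates read at 0 min and 10 min. Normalized concentration-effect data fitted by four-parameter Hill equation.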
POLK inh – DNA polymerase kappa (human) inhibition | Q9UBT6 | purified Pol kappa, fluorescent DNA synthesis assay, 10 min | Potency, µM (doses to about 107 µM), inactives show at the top dose activity, negative = inhibition, most hits filed as inhibitors | 0.53% of 400,000 active | AID 588579; also: potency is read from the fitted curve at half-maximal effect; % is scaled to controls: 0 for no effect and ±100 for the full control effect
Target sequence (Q9UBT6 whole entry, looked up): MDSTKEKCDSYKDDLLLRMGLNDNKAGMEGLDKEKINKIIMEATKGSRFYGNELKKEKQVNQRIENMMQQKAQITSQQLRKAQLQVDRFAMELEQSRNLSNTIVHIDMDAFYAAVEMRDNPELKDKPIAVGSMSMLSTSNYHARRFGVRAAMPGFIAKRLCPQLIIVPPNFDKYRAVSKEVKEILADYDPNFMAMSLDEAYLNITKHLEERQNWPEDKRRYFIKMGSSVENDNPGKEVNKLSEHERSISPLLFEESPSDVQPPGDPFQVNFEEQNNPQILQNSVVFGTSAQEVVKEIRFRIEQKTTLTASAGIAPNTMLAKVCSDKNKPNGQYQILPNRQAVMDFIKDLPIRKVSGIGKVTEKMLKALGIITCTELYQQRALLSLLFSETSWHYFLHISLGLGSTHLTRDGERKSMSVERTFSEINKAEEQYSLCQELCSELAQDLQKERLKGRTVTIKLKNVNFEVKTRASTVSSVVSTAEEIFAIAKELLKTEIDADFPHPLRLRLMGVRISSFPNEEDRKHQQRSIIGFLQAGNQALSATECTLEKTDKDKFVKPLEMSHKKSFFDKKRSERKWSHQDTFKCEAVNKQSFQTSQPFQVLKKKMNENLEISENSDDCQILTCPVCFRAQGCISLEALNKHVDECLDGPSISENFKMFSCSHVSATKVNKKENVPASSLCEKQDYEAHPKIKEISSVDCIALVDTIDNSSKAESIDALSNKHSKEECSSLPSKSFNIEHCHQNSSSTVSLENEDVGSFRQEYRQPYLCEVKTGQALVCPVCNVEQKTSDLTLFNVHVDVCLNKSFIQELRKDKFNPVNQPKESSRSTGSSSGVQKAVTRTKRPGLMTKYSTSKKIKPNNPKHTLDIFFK
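Enzyme at 10 nM met test compounds for 15 min at room temperature. Substrate addition (50 nM final) began the reaction, which was monitored by fluorescence at 0 and 10 min.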
ADP-Glo counter – interferes with ADP-Glo detection without enzyme present; shares compounds with PI5P4K alpha inh; ADP-Glo detection counter-screen, luciferase luminescence, no enzyme; Potency, µM (series often up to 76.9 µM), for inactives: top-dose activity change, negative = inhibition, usual class: inhibitors; 1,100 tested, under 10 active; AID 743285
* hit, by the source's call; ? = inconclusive; · = no result shown; [ ] = remark or other dose. Unless noted, calls follow the shape of the dose curve; as a rule, active = well fitted curve in the direction sought with a large enough effect; inconclusive = small, poorly fitted or top-dose-only effect, or another doubt; inactive = no such curve, though single readings can be large; an effect the other way counts as inactive or inconclusive.

SMILES	PI5P4K alpha inh	Pol iota inh	WRN helicase inh	POLH inh	POLB inh	POLK inh	ADP-Glo counter
CCc1c(C)sc(NC(=O)c2ccoc2C)c1C(N)=O	-66*	103%	?	-10%	-19%	0%	-3%
COc1ccc(Cl)cc1C(Nc1cccnc1)c1ccc2cccnc2c1O (stereo not drawn)	-72*	41%	-13%	-11%	-16%	-16%	2%
CCCCn1c(N)c(N(CC(C)C)C(=O)c2cc(-c3ccco3)nc3ccccc23)c(=O)[nH]c1=O	-59*	40µM*	-25%	28µM*	·	?	3%
CCCN(CCC)C(=O)c1cc(S(=O)(=O)N2CCCCC2)c[nH]1	1	-33%	-1%	-7%	35%	-7%	·
O=Cc1cn(CCC(=O)O)nc1-c1cccc2ccccc12	10	11%	0%	-14%	-30%	-7%	·
O=C(Nc1sc2c(c1C(=O)O)CCC2)c1ccccc1Cl	-59*	55%	-20%	-1%	2%	-2%	-8%
CCC1CCCCN1C(=O)Cn1nc([N+](=O)[O-])c(Cl)c1C (stereo not drawn)	-50*	89µM*	-4%	89µM*	35%	?	-1%
C(=C\c1ccccc1)/CN1CCN(C(CCc2ccccc2)c2nnnn2C2CCCC2)CC1 (stereo not drawn)	2	·	-8%	·	·	·	·
CCOc1ccc(S(=O)(=O)N2CCN(c3ccc(C)cc3C)CC2)cc1	-110*	19%	-6%	-25%	?	-12%	-2%
Clc1ccc(-c2nnc(-c3ccco3)nc2N2CCCCC2)cc1	-67*	-8%	?	?	40µM*	-18%	-5%

Screens as filed in PubChem.
